This note sets out measurements from paper PMC11006913.

Experiment in all cases: PBM; 200 nM protein, PBS
Holding throughout (settings): dsDNA, one strand shown

In experiment [1] the target is T1, SIX6 (Homo sapiens, UniProt O95475 114-200, L167I).
T1 sequence: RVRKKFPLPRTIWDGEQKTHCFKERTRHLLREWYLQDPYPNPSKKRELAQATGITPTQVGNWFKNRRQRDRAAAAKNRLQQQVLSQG

In experiment [2] the target is T2, SIX6 (Homo sapiens, UniProt O95475 114-200, L143V).
T2 sequence: T1 sequence with L30V, I54L

The target in experiment [3] is T3, SIX6 (Homo sapiens, UniProt O95475 114-200, H141N).
T3 sequence: T1 sequence with H28N, I54L

In experiment [4] the target is T4, SIX6 (Homo sapiens, UniProt O95475 114-200, T165P).
T4 sequence: T1 sequence with T52P, I54L

The target in experiment [5] is T5, SIX6 (Homo sapiens, UniProt O95475 114-200, L167M).
T5 sequence: T1 sequence with I54M

The target in experiment [6] is T6, SIX6 (Homo sapiens, UniProt O95475 114-200, L143M).
T6 sequence: T1 sequence with L30M, I54L

The target in experiment [7] is T7, SIX6 (Homo sapiens, UniProt O95475 114-200, L143I).
T7 sequence: T1 sequence with L30I, I54L

Experiment [8] addresses T8, SIX6 (Homo sapiens, UniProt O95475 114-200, T165G).
T8 sequence: T1 sequence with T52G, I54L

For experiment [9], the target named is T9, SIX6 (Homo sapiens, UniProt O95475 114-200, T139Q).
T9 sequence: T1 sequence with T26Q, I54L

Experiment [10] has as its target T10, SIX6 (Homo sapiens, UniProt O95475 114-200, T165A).
T10 sequence: T1 sequence with T52A, I54L

Experiment [11] has as its target T11, SIX6 (Homo sapiens, UniProt O95475 114-200, L167V).
T11 sequence: T1 sequence with I54V

For experiment [12], the target named is T12, SIX6 (Homo sapiens, UniProt O95475 114-200).
T12 sequence: T1 sequence with I54L

The target in experiment [13] is T13, SIX6 (Homo sapiens, UniProt O95475 114-200, T165I).
T13 sequence: T1 sequence with T52I, I54L

Positions count from the first letter of the chain named.

Regarding CAGGACCG, the binding signal with SIX6 [1] was 9.24 upbm affinity estimate (log intensity, higher = more binding, comparable within an allelic series); with SIX6 [2] it was 9.05 upbm affinity estimate (log intensity, higher = more binding, comparable within an allelic series); with SIX6 [3] it was 9.24 upbm affinity estimate (log intensity, higher = more binding, comparable within an allelic series); with SIX6 [4], 9.18 upbm affinity estimate (log intensity, higher = more binding, comparable within an allelic series); with SIX6 [5], 9.01 upbm affinity estimate (log intensity, higher = more binding, comparable within an allelic series); in the experiment with SIX6 [6], 9.2 upbm affinity estimate (log intensity, higher = more binding, comparable within an allelic series). Moreover, the binding signal in the experiment with SIX6 [7] was 9.14 upbm affinity estimate (log intensity, higher = more binding, comparable within an allelic series); with SIX6 [8], 9.28 upbm affinity estimate (log intensity, higher = more binding, comparable within an allelic series); with SIX6 [9], 9.23 upbm affinity estimate (log intensity, higher = more binding, comparable within an allelic series); in the experiment with SIX6 [10], 9.16 upbm affinity estimate (log intensity, higher = more binding, comparable within an allelic series); with SIX6 [11], 9.19 upbm affinity estimate (log intensity, higher = more binding, comparable within an allelic series); in the experiment with SIX6 [12], 9.17 upbm affinity estimate (log intensity, higher = more binding, comparable within an allelic series). For the same sequence, the binding signal with SIX6 [13] was 9.13 upbm affinity estimate (log intensity, higher = more binding, comparable within an allelic series).
On to GGTATCAA, for which the binding signal with SIX6 [1] was 11.6 upbm affinity estimate (log intensity, higher = more binding, comparable within an allelic series); with SIX6 [2], 10.6 upbm affinity estimate (log intensity, higher = more binding, comparable within an allelic series); with SIX6 [3] it was 11.7 upbm affinity estimate (log intensity, higher = more binding, comparable within an allelic series); with SIX6 [4], 9.74 upbm affinity estimate (log intensity, higher = more binding, comparable within an allelic series); with SIX6 [5], 11 upbm affinity estimate (log intensity, higher = more binding, comparable within an allelic series); with SIX6 [6], 11.4 upbm affinity estimate (log intensity, higher = more binding, comparable within an allelic series). The binding signal in the experiment with SIX6 [7] is 10.6 upbm affinity estimate (log intensity, higher = more binding, comparable within an allelic series); with SIX6 [8], 11.6 upbm affinity estimate (log intensity, higher = more binding, comparable within an allelic series); with SIX6 [9], 11.5 upbm affinity estimate (log intensity, higher = more binding, comparable within an allelic series); with SIX6 [10], 11.6 upbm affinity estimate (log intensity, higher = more binding, comparable within an allelic series); with SIX6 [11], 11.4 upbm affinity estimate (log intensity, higher = more binding, comparable within an allelic series); in the experiment with SIX6 [12], 11.4 upbm affinity estimate (log intensity, higher = more binding, comparable within an allelic series). In addition, the binding signal with SIX6 [13] is 11.4 upbm affinity estimate (log intensity, higher = more binding, comparable within an allelic series).
AGATATCA: the binding signal with SIX6 [1] is 11.4 upbm affinity estimate (log intensity, higher = more binding, comparable within an allelic series); with SIX6 [2], 10.5 upbm affinity estimate (log intensity, higher = more binding, comparable within an allelic series); with SIX6 [3], 11.4 upbm affinity estimate (log intensity, higher = more binding, comparable within an allelic series); in the experiment with SIX6 [4], 10.1 upbm affinity estimate (log intensity, higher = more binding, comparable within an allelic series); with SIX6 [5], 10.8 upbm affinity estimate (log intensity, higher = more binding, comparable within an allelic series); with SIX6 [6] it was 11 upbm affinity estimate (log intensity, higher = more binding, comparable within an allelic series). For the same sequence, the binding signal in the experiment with SIX6 [7] is 10.4 upbm affinity estimate (log intensity, higher = more binding, comparable within an allelic series); with SIX6 [8], 11.2 upbm affinity estimate (log intensity, higher = more binding, comparable within an allelic series); with SIX6 [9] it was 11.1 upbm affinity estimate (log intensity, higher = more binding, comparable within an allelic series); with SIX6 [10] it was 11.2 upbm affinity estimate (log intensity, higher = more binding, comparable within an allelic series); with SIX6 [11], 11.2 upbm affinity estimate (log intensity, higher = more binding, comparable within an allelic series); with SIX6 [12] it was 11 upbm affinity estimate (log intensity, higher = more binding, comparable within an allelic series). The binding signal with SIX6 [13] is 11.1 upbm affinity estimate (log intensity, higher = more binding, comparable within an allelic series).
As for CGCACTCC, the binding signal with SIX6 [1] was 8.92 upbm affinity estimate (log intensity, higher = more binding, comparable within an allelic series); with SIX6 [2] it was 8.98 upbm affinity estimate (log intensity, higher = more binding, comparable within an allelic series); with SIX6 [3], 8.96 upbm affinity estimate (log intensity, higher = more binding, comparable within an allelic series); in the experiment with SIX6 [4], 9.15 upbm affinity estimate (log intensity, higher = more binding, comparable within an allelic series); with SIX6 [5], 8.96 upbm affinity estimate (log intensity, higher = more binding, comparable within an allelic series); with SIX6 [6], 8.9 upbm affinity estimate (log intensity, higher = more binding, comparable within an allelic series). The binding signal with SIX6 [7] was 9.01 upbm affinity estimate (log intensity, higher = more binding, comparable within an allelic series); in the experiment with SIX6 [8] it was 9.09 upbm affinity estimate (log intensity, higher = more binding, comparable within an allelic series); in the experiment with SIX6 [9] it was 9 upbm affinity estimate (log intensity, higher = more binding, comparable within an allelic series); with SIX6 [10], 9.06 upbm affinity estimate (log intensity, higher = more binding, comparable within an allelic series); in the experiment with SIX6 [11], 8.95 upbm affinity estimate (log intensity, higher = more binding, comparable within an allelic series); with SIX6 [12], 9.04 upbm affinity estimate (log intensity, higher = more binding, comparable within an allelic series). In the experiment with SIX6 [13], the binding signal is 8.97 upbm affinity estimate (log intensity, higher = more binding, comparable within an allelic series).
For CGTATCAC, the binding signal with SIX6 [1] is 11.2 upbm affinity estimate (log intensity, higher = more binding, comparable within an allelic series); with SIX6 [2], 10.3 upbm affinity estimate (log intensity, higher = more binding, comparable within an allelic series); with SIX6 [3], 11.3 upbm affinity estimate (log intensity, higher = more binding, comparable within an allelic series); in the experiment with SIX6 [4], 9.61 upbm affinity estimate (log intensity, higher = more binding, comparable within an allelic series); with SIX6 [5] it was 10.6 upbm affinity estimate (log intensity, higher = more binding, comparable within an allelic series); in the experiment with SIX6 [6] it was 11 upbm affinity estimate (log intensity, higher = more binding, comparable within an allelic series). Besides, the binding signal is 10.4 upbm affinity estimate (log intensity, higher = more binding, comparable within an allelic series) with SIX6 [7]; 11.3 upbm affinity estimate (log intensity, higher = more binding, comparable within an allelic series) with SIX6 [8]; 11.3 upbm affinity estimate (log intensity, higher = more binding, comparable within an allelic series) in the experiment with SIX6 [9]; 11.2 upbm affinity estimate (log intensity, higher = more binding, comparable within an allelic series) in the experiment with SIX6 [10]; 11 upbm affinity estimate (log intensity, higher = more binding, comparable within an allelic series) with SIX6 [11]; 11 upbm affinity estimate (log intensity, higher = more binding, comparable within an allelic series) with SIX6 [12]. The binding signal with SIX6 [13] was 11.1 upbm affinity estimate (log intensity, higher = more binding, comparable within an allelic series).
For ATGGGGGC, the binding signal was 8.95 upbm affinity estimate (log intensity, higher = more binding, comparable within an allelic series) in the experiment with SIX6 [1]; 8.73 upbm affinity estimate (log intensity, higher = more binding, comparable within an allelic series) in the experiment with SIX6 [2]; 9.01 upbm affinity estimate (log intensity, higher = more binding, comparable within an allelic series) with SIX6 [3]; 8.77 upbm affinity estimate (log intensity, higher = more binding, comparable within an allelic series) with SIX6 [4]; 8.95 upbm affinity estimate (log intensity, higher = more binding, comparable within an allelic series) in the experiment with SIX6 [5]; 8.95 upbm affinity estimate (log intensity, higher = more binding, comparable within an allelic series) in the experiment with SIX6 [6]. Further, the binding signal with SIX6 [7] was 8.81 upbm affinity estimate (log intensity, higher = more binding, comparable within an allelic series); with SIX6 [8], 8.95 upbm affinity estimate (log intensity, higher = more binding, comparable within an allelic series); in the experiment with SIX6 [9] it was 9.11 upbm affinity estimate (log intensity, higher = more binding, comparable within an allelic series); in the experiment with SIX6 [10], 8.97 upbm affinity estimate (log intensity, higher = more binding, comparable within an allelic series); with SIX6 [11], 8.97 upbm affinity estimate (log intensity, higher = more binding, comparable within an allelic series); in the experiment with SIX6 [12] it was 8.87 upbm affinity estimate (log intensity, higher = more binding, comparable within an allelic series). Further, the binding signal in the experiment with SIX6 [13] was 8.97 upbm affinity estimate (log intensity, higher = more binding, comparable within an allelic series).
